The text below walks through data of PubChem BioAssay (NCATS).

The target in assay [1] is Nuclear receptor subfamily 1 group I member 2 (Homo sapiens) (UniProt O75469). As to the kind of experiment: Dual reporter qHTS for agonist of Pregnane X Receptor (hPXR) against the NCATS DSHEA and TCM libraries: Luminescence readout (AID 1920059; active = well fitted curve in the direction sought with a large enough effect; an effect the other way counts as inactive or inconclusive; note: 0% is about no effect). To be noted: hPXR dual reporter cells, luciferase luminescence agonist; series mostly up to 40 µM. The method in brief:
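Luminescent PXR reporter read (ONE-Glo) after a CellTiter-Fluor viability read, following 24 h, 37C treatment of HepG2 cells stably carrying hPXR-Luc.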
(Quantitative high-throughput screening tests each substance at several concentrations.)

Assay [2] shares this target. As to the kind of experiment: Dual reporter qHTS for antagonist of Pregnane X Receptor (hPXR) against the NCATS DSHEA and TCM libraries: Luminescence Readout (AID 1920060; active = well fitted curve in the direction sought with a large enough effect; an effect the other way counts as inactive or inconclusive;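 note: HepG2 cells carrying hPXR luciferase reporter stimulated with rifampicin at 2 µM; 0% is about no effect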). The conditions noted are these: hPXR dual reporter cells, luciferase luminescence, antagonist mode; series mostly up to 40 µM. An outline of the steps:
(§1)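 HepG2 hPXR-Luc, 2000 cells/well, charcoal-stripped FBS medium; 5 h attach; RIF 2 uM final; 24 h 37C/5% CO2; CellTiter-Fluor 1 h, fluor 405/540; ONE-Glo 30 min RT, lum.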

Assay [3] is described as follows: Dual reporter qHTS for antagonist of Pregnane X Receptor (hPXR) against the NCATS DSHEA and TCM libraries: Fluorescence Readout (AID 1920061; active = well fitted curve in the direction sought with a large enough effect; an effect the other way counts as inactive or inconclusive; note: 0% is about no effect). The conditions noted are these: PXR dual reporter cells, antagonist mode; series mostly up to 40 µM. An outline of the steps:
as §1

The nature of assay [4]: qHTS for identification of novel therapeutic agents for treatment of microphthalmiaassociated transcription factor (MiT) renal cell carcinoma (RCC) (AID 1963991).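 Note: curves scaled with 100% = DMSO viability and 0% = empty wells.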 To be noted: CellTiter-Glo, 48 h, stronger effect = lower value. An outline of the steps:
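UOK109/UOK124/UOK145 (TFE3 fusions, three partners); 500 cells/well; MIPE v4.0, 1912 cpds, 11 conc.; 48 h, 37 C; CellTiter-Glo, 15 min RT; lum. Norm.: DMSO 100%, empty 0%.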

Assay [5] can be described thus: qHTS drug screen for cell cycle checkpoint inhibitors in PARPi-resistant BRCA-mutant ovarian cancer cell lines. (AID 1963452). Note: potency is the fitted concentration of half-maximal effect. To be noted: PEO1/OlaR viability, CellTiter-Glo luminescence, 96 h; for Z-AUC: stronger effect = lower value. The method in brief: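 PEO1, PEO4 and PEO1/OlaR ovarian cancer cells, 600 per well, exposed 96 h at 37C to a dilution series. Viability read by CellTiter-Glo luminescence, normalized to DMSO and empty wells; activity summarized as Z-AUC.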

Where [6] appears, read: measured here: PEO1 parental Z-AUC.

Results filed as inconclusive are left out. Active and inactive are the calls of the source. Unless noted, calls come from the whole dose curve.

Nuclear receptor subfamily 1 group I member 2 (Homo sapiens), sequence (O75469 whole entry, looked up): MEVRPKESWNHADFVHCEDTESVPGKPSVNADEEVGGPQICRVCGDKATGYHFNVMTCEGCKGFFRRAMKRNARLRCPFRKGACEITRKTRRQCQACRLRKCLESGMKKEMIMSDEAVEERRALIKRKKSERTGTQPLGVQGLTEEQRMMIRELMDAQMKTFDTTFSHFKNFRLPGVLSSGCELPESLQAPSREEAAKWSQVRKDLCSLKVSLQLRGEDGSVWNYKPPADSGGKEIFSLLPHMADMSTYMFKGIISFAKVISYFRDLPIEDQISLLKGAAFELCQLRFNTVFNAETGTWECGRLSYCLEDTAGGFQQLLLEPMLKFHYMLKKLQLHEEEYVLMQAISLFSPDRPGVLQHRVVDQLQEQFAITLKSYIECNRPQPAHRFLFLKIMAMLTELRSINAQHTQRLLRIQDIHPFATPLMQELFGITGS

On to `OC[C@H]1O[C@@H](OCCc2ccc(O)cc2)[C@H](O)[C@@H](O)[C@H]1O`, for which the Potency entry in assay [1] is “inactive”. Also, the compound was classed as inactive in assay [2] and in assay [3]. Also, the z-score is 0.167 in assay [4] (TFE3-RCC UOK109 viability, measured here: UOK109 Z-AUC); 0.0834 in assay [4] (TFE3-RCC viability, measured here: UOK124 Z-AUC); -0.171 in assay [4] (TFE3-RCC viability, measured here: UOK145 Z-AUC).
Consider `Cn1c(=O)c(Oc2ccc(F)cc2F)cc2cnc(NC3CCOCC3)nc21`, for which the Z-AUC is 1.26 (inactive) in assay [5], 1.1 in assay [5] (setting [6]) and 1.01 in assay [5] (measured here: PEO4 Z-AUC).
In the case of `CC(=O)Nc1cccc(-n2c(=O)n(C3CC3)c(=O)c3c(Nc4ccc(I)cc4F)n(C)c(=O)c(C)c32)c1`, the values for the Z-AUC in assay [5], in assay [5] (setting [6]) and in assay [5] (measured here: PEO4 Z-AUC) were -0.972 (inactive), -1.33 and -1.07, respectively.
`c1ccc(CNc2nc(N3CCOc4ccccc43)nc3c2CCCC3)cc1`: the Z-AUC in assay [5] is 0.483 (inactive); in assay [5] (setting [6]), 0.277; in assay [5] (measured here: PEO4 Z-AUC) it was 1.17.
For `Cc1cnc(CNC(=O)c2c(=O)c3ccc(N4CCCN(C)CC4)nc3n3c2sc2ccccc23)cn1`, the Z-AUC was -0.335 (inactive) in assay [5], -0.603 in assay [5] (setting [6]) and 0.0193 in assay [5] (measured here: PEO4 Z-AUC).
For `O=C(O)c1ccc(O)c2ncc(N3CCOCC3)cc12`, the Z-AUC in assay [5] is -0.152 (inactive); in assay [5] (setting [6]) it was -0.649; in assay [5] (measured here: PEO4 Z-AUC), -0.698.
As for `Cn1c(=O)c(-c2c(Cl)cccc2Cl)cc2cnc(Nc3cccc(C(=O)O)c3)nc21`, the Z-AUC in assay [5] was 0.595 (inactive); in assay [5] (setting [6]), 0.413; in assay [5] (measured here: PEO4 Z-AUC), 0.693.
Turning to `CN(C)CCCNC(=O)c1ccc(-c2cc(O)c3ncccc3c2)cc1`, the Z-AUC was -0.763 (inactive) in assay [5], -0.299 in assay [5] (setting [6]) and -0.292 in assay [5] (measured here: PEO4 Z-AUC).
Take `CNC(=O)c1cc(COc2nnc(Nc3ccc(Cl)cc3)c3ccoc23)ccn1`: the Z-AUC in assay [5] is 0.731 (inactive); in assay [5] (setting [6]) it was 0.432; in assay [5] (measured here: PEO4 Z-AUC) it was 0.337.
On to `Cc1cnc(Nc2cccc(CN3CCOCC3)c2)nc1Nc1cccc(S(=O)(=O)NC(C)(C)C)c1`, for which the Z-AUC in assay [5] was -1.13 (inactive); in assay [5] (setting [6]), -0.892; in assay [5] (measured here: PEO4 Z-AUC), -1.26.
Turning to `COc1cc2nccc(Oc3ccc(NC(=O)Nc4ccc(F)cc4F)c(F)c3)c2cc1OC`, the Z-AUC is 0.868 (inactive) in assay [5], 0.566 in assay [5] (setting [6]) and 0.26 in assay [5] (measured here: PEO4 Z-AUC).
In the same order, the values of `CC[C@@H]([C@H](C)O)n1ncn(-c2ccc(N3CCN(c4ccc(OCC5CO[C@@](Cn6cncn6)(c6ccc(F)cc6F)C5)cc4)CC3)cc2)c1=O` (stereo partly drawn) are 0.357 (inactive), -0.0959 and -0.133.
On to `COc1cc([C@@H]2c3cc4c(cc3[C@@H](O[C@@H]3O[C@@H]5CO[C@@H](C)O[C@@H]5[C@H](O)[C@@H]3O)[C@H]3COC(=O)[C@H]23)OCO4)cc(OC)c1O`, for which the results for the Z-AUC in assay [5], in assay [5] (setting [6]) and in assay [5] (measured here: PEO4 Z-AUC) were -0.699 (inactive), -1.32 and -0.275, respectively.
Regarding `COc1ccc(-c2cc3nccn3c(Nc3ncccc3C(N)=O)n2)cc1OC`, the Z-AUC in assay [5] was 0.398 (inactive); in assay [5] (setting [6]), 0.401; in assay [5] (measured here: PEO4 Z-AUC), 0.0675.
In the same order, the values of `CC(C)(O)CC(=O)NCCn1ccc2ncnc(Nc3ccc(Oc4cccc(C(F)(F)F)c4)c(Cl)c3)c21` are 0.0129 (inactive), -0.0981 and -0.515.
For `O=C(O)CCC=CCC[C@@H]1[C@H](N2CCCCC2)[C@@H](O)C[C@@H]1OCc1ccc(-c2ccccc2)cc1`, the Z-AUC in assay [5] was 0.918 (inactive); in assay [5] (setting [6]), -0.0252; in assay [5] (measured here: PEO4 Z-AUC), 0.219.
With `O=C1CN2Cc3c(ccc(Cl)c3Cl)N=C2N1`, the figures for the Z-AUC in assay [5], in assay [5] (setting [6]) and in assay [5] (measured here: PEO4 Z-AUC) were -0.36 (inactive), 0.71 and 0.69, respectively.
In the same order, the values of `CN(C)CC[C@H](CSc1ccccc1)Nc1ccc(S(=O)(=O)NC(=O)c2ccc(N3CCN(Cc4ccccc4-c4ccc(Cl)cc4)CC3)cc2)cc1[N+](=O)[O-]` are -0.74 (inactive), 0.0363 and -1.54.
As for `CCN1CCC(n2cc(CNc3cc(Cl)c4ncc(C#N)c(Nc5ccc(F)c(Cl)c5)c4c3)nn2)CC1`, the Z-AUC is -1.28 (inactive) in assay [5], -0.754 in assay [5] (setting [6]) and -1.71 in assay [5] (measured here: PEO4 Z-AUC).
In the same order, the values of `CNC(=O)[C@H](Cc1ccccc1)NC(=O)[C@H](CC(C)C)[C@H](CSc1cccs1)C(=O)NO` are -0.0435 (inactive), -0.157 and 0.653.
In the same order, the values of `Cc1cc(C(C)Nc2ccccc2)c2nc(N3CCOCC3)cc(=O)n2c1` (stereo not drawn) are 0.744 (inactive), 1.25 and 1.25.
In the same order, the values of `CN(C)CCOc1cc(-c2cn[nH]c2)ccc1NC(=O)C1COc2ccccc2O1` (stereo not drawn) are 1.15 (inactive), 0.743 and 1.03.
In the case of `O=S(=O)(O)c1ccc2cc(N=Nc3cc(S(=O)(=O)O)c4cccnc4c3O)ccc2c1`, the Z-AUC in assay [5] was 0.327 (inactive); in assay [5] (setting [6]), -0.476; in assay [5] (measured here: PEO4 Z-AUC) it was 0.158.
As for `CCN(CC)CCCCNc1nc2cc(Cl)c(Cl)cc2nc1-c1ccc(-c2cccs2)s1`, the Z-AUC is 2.01 (inactive) in assay [5], 0.897 in assay [5] (setting [6]) and 0.59 in assay [5] (measured here: PEO4 Z-AUC).
For the compound `Nc1ccn([C@@H]2O[C@H](CO)[C@@H](O)[C@H]2O)c(=O)n1`, the Z-AUC in assay [5] is 0.821 (inactive); in assay [5] (setting [6]), 1.45; in assay [5] (measured here: PEO4 Z-AUC), 1.4.
As for `COc1nccc(-c2c(-c3ccc(F)cc3)ncn2C2CCC(O)CC2)n1` (stereo not drawn), the Z-AUC in assay [5] was 1.26 (inactive); in assay [5] (setting [6]) it was 1.27; in assay [5] (measured here: PEO4 Z-AUC), 1.21.
In the case of `COc1cc(Nc2nc3ccccc3nc2NS(=O)(=O)c2ccc(NC(=O)c3ccc(C)c(OC)c3)cc2)cc(OC)c1`, the values for the Z-AUC in assay [5], in assay [5] (setting [6]) and in assay [5] (measured here: PEO4 Z-AUC) were -0.848 (inactive), -0.462 and -0.582, respectively.
Taken in the same sequence, the figures for `CC1(COc2ccc3c(c2)ncn3-c2ccc3cccc(N4CCC(N)CC4)c3n2)COC1` were 0.496 (inactive), -0.0934 and -0.193.
Turning to `CCc1cccc(CC)c1NC(=O)N1Cc2[nH]nc(NC(=O)c3ccc(N4CCN(C)CC4)cc3)c2C1`, the figures for the Z-AUC in assay [5], in assay [5] (setting [6]) and in assay [5] (measured here: PEO4 Z-AUC) were -0.0238 (inactive), 0.421 and -0.125, respectively.
For the compound `C[C@]12CC[C@@H]3c4ccc(O)cc4CC[C@H]3[C@H]1[C@@H](O)[C@@H](O)[C@H]2O`, the Z-AUC in assay [5] was 1 (inactive); in assay [5] (setting [6]) it was 0.841; in assay [5] (measured here: PEO4 Z-AUC), 0.542.
Regarding `c1ccc(-c2oc3ncnc(NC[C@@H]4CCCO4)c3c2-c2ccccc2)cc1`, the Z-AUC is -1.81 (inactive) in assay [5], -0.438 in assay [5] (setting [6]) and -1.2 in assay [5] (measured here: PEO4 Z-AUC).
Turning to `CCNC(=O)c1noc(-c2cc(C(C)C)c(O)cc2O)c1-c1ccc(CN2CCOCC2)cc1`, the Potency in assay [5] is 0.0245 µM (active). Moreover, the Z-AUC in assay [5] (setting [6]) is -1.81; in assay [5] (measured here: PEO4 Z-AUC), -1.08.
Consider `O=C(O)CCNc1cc(N2CCc3ccccc3CC2)nc(-c2ccccn2)n1`, for which the Z-AUC is 0.743 (inactive) in assay [5], 0.477 in assay [5] (setting [6]) and 0.175 in assay [5] (measured here: PEO4 Z-AUC).
Taken in the same sequence, the figures for `CCCCC(C)(C)[C@H](O)C=C[C@H]1[C@H](O)CC(=O)[C@H]1CC=CCCCC(=O)O` were 0.66 (inactive), 0.266 and 0.726.
Turning to `Cc1c(C(=O)Nc2ccc(N3C[C@@H](C)O[C@@H](C)C3)nc2)cccc1-c1ccc(OC(F)(F)F)cc1`, the Z-AUC is 0.823 (inactive) in assay [5], 1.06 in assay [5] (setting [6]) and 0.91 in assay [5] (measured here: PEO4 Z-AUC).
